Assay [1] is described as follows: NCI Yeast Anticancer Drug Screen. Data for the rad50 strain (AID 155).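 Also: 0% = growth of vehicle-only cultures of the same strain.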 Particulars: S. cerevisiae rad50 strain growth inhibition, active compounds read high; at 50.0 µM unless noted. Put shortly:
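Compounds were tested on a yeast strain with an engineered DNA damage repair alteration; the reported value is growth inhibition normalised to vehicle treatment.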

A short description of assay [2]: NCI Yeast Anticancer Drug Screen. Data for the mec2-1 strain (AID 157). Particulars: S. cerevisiae mec2-1 strain, active compounds read high; at 50.0 µM unless noted. Put shortly: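 Yeast mec2-1 mutant treated with compound. Readout: growth inhibition vs vehicle controls.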
Assay [3] can be described thus: NCI Yeast Anticancer Drug Screen. Data for the sgs1 mgt1 strain (AID 161).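 Also: 0% = growth of cultures given vehicle only.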 The conditions noted are these: S. cerevisiae sgs1 mgt1 strain, active compounds read high; at 50.0 µM unless noted. A digest of the protocol:
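Mutant yeast exposed to compound; growth scored against vehicle-only wells.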

Assay [4] in a line: NCI Yeast Anticancer Drug Screen. Data for the cln2 rad14 strain (AID 165).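 Also: 0% = growth equal to vehicle treated cultures.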 Particulars: S. cerevisiae cln2 rad14 strain, active compounds read high; at 50.0 µM unless noted. A digest of the protocol: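 cln2 rad14 yeast strain; compound exposure; growth inhibition read vs vehicle controls.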
Assay [5] is described as follows: NCI Yeast Anticancer Drug Screen. Data for the bub3 strain (AID 167). Particulars: S. cerevisiae bub3 mutant strain, active compounds read high; at 50.0 µM unless noted. A digest of the protocol: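 Growth of a checkpoint-deficient yeast mutant is measured after compound exposure. Values represent inhibition relative to vehicle.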
Assay [6] can be described thus: NCI Yeast Anticancer Drug Screen. Data for the mlh1 rad18 strain (AID 175). The conditions noted are these: S. cerevisiae mlh1 rad18 strain growth inhibition, active compounds read high; at 50.0 µM unless noted. A digest of the protocol: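 Yeast w/ defined DNA-repair lesions; compound exposure; growth vs vehicle controls → % inhibition.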

Where “and” joins values, the source holds several entries; their conditions need not be identical. Identical values can stand only once. About 79,000 compounds went through this panel and 15% of them were active in at least one assay; those are over-represented in the sample as a whole. A number with no mark means an inactive call. Calls of active or inactive are those of the source. Rule as the data show it: active = growth inhibition above about 70%; inactive = the rest.

As to `CC(=O)Nc1cc([N+](=O)[O-])cc([N+](=O)[O-])c1O`, the growth inhibition was -7.5% in assay [1]; -6.95% in assay [2]; -1.6% in assay [3]; -24.8% in assay [4]; -10.8% in assay [5]; 7.2% in assay [6].
For the molecule `CC1=C(C(=O)OC(C)(C)C)C(c2ccc([N+](=O)[O-])cc2)C(C(=O)OC(C)(C)C)=C(C)N1`, the growth inhibition is 0.2% in assay [1]; -4.9% in assay [2]; 3.85% in assay [3]; 12.2% in assay [4]; -12.8% in assay [5]; 15.4% in assay [6].
Regarding `CCOc1nc(=O)n(C2OC(CO)C(O)C2O)s1` (configuration not stated), the growth inhibition in assay [1] was 26.4%; in assay [2] it was -1.35%; in assay [3] it was -3.7%; in assay [4], -34.1%; in assay [5] it was -5.65%; in assay [6], 2.5%.
As for `O=C1/C(=C\C=C\c2ccccc2)CCCC/C1=C\C=C\c1ccccc1`, the growth inhibition in assay [1] was 11.3%; in assay [2] it was -0.35%; in assay [3], -0.95%; in assay [4], 5.95%; in assay [5] it was -1.4%; in assay [6], 8.35%.
Consider `COc1ccc(/C=C2\N=C3N(Cc4ccccc4)C=C(N)N3C2=O)cc1`, for which the growth inhibition in assay [1] is 2.65%; in assay [2], -6.1%; in assay [3], 15.8%; in assay [4], -6.55%; in assay [5], 17.8%; in assay [6] it was 9.75%.
Turning to `CC1=CC(C)(C)N(C)C(N)=N1`, the growth inhibition in assay [1] is -4.45%; in assay [2], -3.1%; in assay [3], -5.3%; in assay [4], -43.2%; in assay [5], -2.65%; in assay [6], -1.75%.
For the molecule `CCO[C@@H]1OC(=O)[C@H]2C(c3ccc(Cl)cc3)=NO[C@@H]12`, the growth inhibition in assay [1] was -13.4%; in assay [2], -33.7%; in assay [3], 0.05%; in assay [4] it was 3.6%; in assay [5], 29.8%; in assay [6] it was -4.9%.
As for `CC1CCCCN1P(c1ccccc1)N1CCCCC1C` (configuration not stated), the growth inhibition was 28.5% in assay [1]; 16.9% in assay [2]; 18.5% in assay [3]; 24.1% in assay [4]; 35% in assay [5]; 22.7% in assay [6].
For `COC(=O)c1c(C)nc(C)c(N=O)c1-c1ccccc1C(F)(F)F`, the growth inhibition in assay [1] is 6.4%; in assay [2], 5.5%; in assay [3], 7.45%; in assay [4] it was 20.1%; in assay [5] it was 12.4%; in assay [6] it was -44.6%.
Consider `Cc1nnc(N/N=C(/C(=O)C(C#N)c2ccc(Cl)cc2)C(C#N)c2ccc(Cl)cc2)n1N` (configuration not stated), for which the growth inhibition was -9.3% in assay [1]; 19.6% in assay [2]; 3.85% in assay [3]; 16.6% in assay [4]; 12% in assay [5]; 7.4% in assay [6].
Turning to `O=c1nc2sccn2c2ncccc12`, the growth inhibition in assay [1] was -18.5%; in assay [2] it was 5.35%; in assay [3] it was -11.8%; in assay [4] it was 46.6%; in assay [5], 10.9%; in assay [6], 16.1%.
Consider `C/C=C/C=C/C(=O)OCCCC`, for which the growth inhibition is 6.95% in assay [1]; -0.65% in assay [2]; -8.55% in assay [3]; 5.65% in assay [4]; 15.1% in assay [5]; -1.75% in assay [6].
Take `CN(CC#CC#CCN(C)c1ccccc1)c1ccccc1`: the growth inhibition in assay [1] was -14.2%; in assay [2], -28.1%; in assay [3], -13.6%; in assay [4], -27%; in assay [5], -35.2%; in assay [6], -20.1%.
As for `O=C(Nc1ccc(Br)cc1)C(Br)C(Br)c1ccccc1` (configuration not stated), the growth inhibition was 98% (active) in assay [1]; 97.7% (active) in assay [2]; 98.6% (active) in assay [3]; 96.7% (active) in assay [4]; 97.8% (active) in assay [5]; 97.9% (active) in assay [6].
Take `CN(C(=O)c1cccc([N+](=O)[O-])c1)C1CCCCC1`: the growth inhibition in assay [1] is 2.6%; in assay [2] it was 34.5%; in assay [3] it was 32.6%; in assay [4], -4.7%; in assay [5] it was 22.4%; in assay [6], 14.2%.
As to `O=C(Cc1nc2ccccc2o1)C(=O)Nc1cccc(Cl)c1`, the growth inhibition is -4.25% in assay [1]; 0.9% in assay [2]; -1.95% in assay [3]; -42.2% in assay [4]; 3.65% in assay [5]; 19.1% in assay [6].
Consider `CCC(/C=C/c1ccc(C)cc1)=N\NC(=O)c1ccccc1`, for which the growth inhibition in assay [1] was -0.25%; in assay [2] it was -2.3%; in assay [3] it was -1.1%; in assay [4], 19.2%; in assay [5], 3.35%; in assay [6], 3.05%.
Regarding `OC1C(SCc2ccccc2)OCC2OC3(CCCCC3)OC21` (configuration not stated), the growth inhibition was -5.1% in assay [1]; -5.7% in assay [2]; -9% in assay [3]; -5.9% in assay [4]; 1.75% in assay [5]; 9.45% in assay [6].
For the molecule `CN(C(=O)Nc1ccccc1)c1ccc(O)cc1`, the growth inhibition in assay [1] was 19.4%; in assay [2], -8.55%; in assay [3], -16.4%; in assay [4], -11.9%; in assay [5], -11.9%; in assay [6], 12.7%.
In the case of `CC1=Nc2ccccc2S/C1=C(/C)NNS(=O)(=O)c1ccc(C)cc1`, the growth inhibition is 10.1% in assay [1]; -0.05% in assay [2]; 0.25% in assay [3]; -6.3% in assay [4]; 7.75% in assay [5]; 18.1% in assay [6].
As for `CCOC(=O)C/C(O)=C(/C=N/C(=S)NNC(C)=O)C(=O)OCC`, the growth inhibition in assay [1] was -27.1%; in assay [2], -28.9%; in assay [3], -32.2%; in assay [4] it was 2.65%; in assay [5], -19.6%; in assay [6], -8.65%.
For the molecule `c1ccc(CNc2nn[nH]n2)cc1`, the growth inhibition in assay [1] is 2.65%; in assay [2], 5.1%; in assay [3] it was -5.9%; in assay [4], -20.6%; in assay [5] it was 4.2%; in assay [6], 9%.
Consider `COC1=CC2CC(C#N)C2(OC)C=C1` (configuration not stated), for which the growth inhibition was -10.8% in assay [1]; 5.75% in assay [2]; -4.7% in assay [3]; -18.2% in assay [4]; -17.4% in assay [5]; 1.8% in assay [6].
For the molecule `CN(C)C(C)(CO)CO`, the growth inhibition in assay [1] was 17.4%; in assay [2], -6.55%; in assay [3], 0.65%; in assay [4], 6.45%; in assay [5], 9.2%; in assay [6], 0.55%.
As to `CC(C)(C)COB(OCC(C)(C)C)OCC(C)(C)C`, the growth inhibition in assay [1] is -2.8%; in assay [2], -13.2%; in assay [3] it was 3.55%; in assay [4], -29.1%; in assay [5] it was -9.55%; in assay [6], -15.2%.
As to `CCCCCCCCCCC1CC(=O)OC1=O` (configuration not stated), the growth inhibition is 17.2% in assay [1]; 14.7% in assay [2]; 29.6% in assay [3]; 9.45% in assay [4]; 9.25% in assay [5]; 8.3% in assay [6].
For `O=C(CC(=O)N1N=C(n2ccc3ccccc32)CC1c1ccccc1)Nc1ccc(Cl)cc1` (configuration not stated), the growth inhibition in assay [1] is -25.3%; in assay [2], -7.7%; in assay [3], -16.8%; in assay [4], 7.1%; in assay [5], -4.35%; in assay [6] it was -5%.
`O=C(O)c1c(-c2nccc3ccccc23)[nH]c(-c2ccccc2)c1S(=O)(=O)O`: the growth inhibition in assay [1] is -23.1%; in assay [2], 5.7%; in assay [3], -18.9%; in assay [4], -35.3%; in assay [5] it was -24.4%; in assay [6], 21.6%.
Consider `O=C1CCC2OC3CCC(=O)N3CN12` (configuration not stated), for which the growth inhibition in assay [1] is 9.8%; in assay [2], 8%; in assay [3], 6.55%; in assay [4], -11.3%; in assay [5], 4.95%; in assay [6], -3.6%.
Regarding `COc1ccc(NC(=S)N/N=C(\C)c2ccccn2)cc1`, the growth inhibition in assay [1] was 81.5% (active); in assay [2], 91.8% (active); in assay [3], 94% (active); in assay [4] it was 35.4%; in assay [5], 80.1% (active); in assay [6], 84.8% (active).
`Cc1nn(C(=O)c2ccc(Cl)cc2)c2c1C(c1ccc([N+](=O)[O-])cc1)SC(N)=N2` (configuration not stated): the growth inhibition in assay [1] was -14.8%; in assay [2] it was 7.4%; in assay [3], 16.4%; in assay [4], -16.8%; in assay [5] it was -16.1%; in assay [6] it was -4.1%.
On to `COc1ccc(-n2cnc3c2NC(C)(C)N=C3C(N)=O)c(OC)c1`, for which the growth inhibition in assay [1] is -17.8%; in assay [2], -30.1%; in assay [3], -36.1%; in assay [4], 24.9%; in assay [5] it was -10.2%; in assay [6], -23.2%.
`Brc1ccc(SSc2ccc(Br)cc2)cc1`: the growth inhibition in assay [1] was -12.8% and 3.2%; in assay [2], 13.1% and -10.3%; in assay [3], 3.45% and 5.3%; in assay [4] it was -18.4% and -5.5%; in assay [5] it was -3.15% and 9.8%; in assay [6], 18.8% and 2.65%.
Consider `O=C(O)/C=C/c1cc(Br)sc1Br`, for which the growth inhibition in assay [1] is -2.05%; in assay [2] it was 7.35%; in assay [3], 5%; in assay [4] it was -11.3%; in assay [5], -0.95%; in assay [6], 19.5%.
On to `CCOc1ccc(OCC)cc1`, for which the growth inhibition is 3.6% in assay [1]; -0.65% in assay [2]; -9.05% in assay [3]; -29.3% in assay [4]; -11.1% in assay [5]; 4.65% in assay [6].
For `OCC1OC(n2cnc3c2NC=NC[C@H]3O)C(O)C1O` (some centres not stated), the growth inhibition in assay [1] is 32.4%; in assay [2], -3.8%; in assay [3], 25.4%; in assay [4] it was -7.55%; in assay [5], 6.25%; in assay [6] it was 25.8%.
As to `COC(=O)C(=O)C1CCc2ccc3ccccc3c2C1=O` (configuration not stated), the growth inhibition in assay [1] is -5.8%; in assay [2], 2.3%; in assay [3], 24.2%; in assay [4] it was -4.65%; in assay [5] it was 2.3%; in assay [6], 38.5%.
